The values below come from PubChem BioAssay AID624256 (NMMLSC, 2012).

Screen size: about 360,000 compounds; about 3,700 (1%) were called active. Roughly 2% stayed inconclusive and do not appear here.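 Rule for the calls: active = normalized GFP-positive differentiation at or above the plate's own cutoff, the solvent-only control mean plus 3 SD; inconclusive = no clear call, values can overlap the other calls; inactive = the rest.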 Shown is part of a subset that was picked to be rich in actives.

The nature of the assay: induction of myeloid progenitor differentiation, primary screen, cell-based, flow cytometry, MLPCN library (AID 624256).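 For GFP+ MAC1+ double positive: cells exposed to compound for four days before flow analysis.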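 For normalized GFP-positive differentiation: cells exposed to compound for four days before flow analysis; 0% = DMSO wells and 100% = fulvestrant positive control at 5 µM.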 Particulars: ER-HoxA9 myeloid progenitors, lysozyme-GFP differentiation, at 10 µM; GFP+ MAC1+ double positive: measured here: differentiation confirmed by MAC1 staining, stronger effect = higher value; normalized GFP-positive differentiation: stronger effect = higher value.
Take `O=C(Cc1csc(Nc2nc(=S)[nH]c3ccccc23)n1)NCCCN1CCN(c2cccc(Cl)c2)CC1`: the GFP+ MAC1+ double positive amounted to 1% and the molecule was called inactive.
Take `O=C(N[C@H]1CC[C@H](CC(=O)N2CCCCC2)O[C@@H]1CO)c1cccc(F)c1`: the GFP+ MAC1+ double positive was 1.6% and the molecule was called inactive.
Regarding `O=C1OCCOC2CCCc3oc(-c4ccccc4)c1c32` (stereo not drawn), the GFP+ MAC1+ double positive stood at 0.1% and the call was inactive.
With `Cc1ccc(Nc2nc(N)nc(CSc3nnc(C)s3)n2)cc1`, the GFP+ MAC1+ double positive was determined as 0.4% and the molecule was called inactive.
Take `O=C(NCC1CCCCC1)NCC1CCCCC1`: the GFP+ MAC1+ double positive stood at 5.3% and the normalized GFP-positive differentiation was 9.67% (active).
For the molecule `CCC(C(=O)Nc1c(C)cccc1C)n1c(-c2cc(C)cs2)nc2ccccc21` (stereo not drawn), the GFP+ MAC1+ double positive is 3.7% and the call was inactive.
Consider `CCCCCNC(=O)C(c1ccc(OC)cc1)n1c(=O)c(-c2ccccc2)nc2ccccc21` (stereo not drawn), for which the GFP+ MAC1+ double positive turned out to be 2.6% and the result was inactive.
Regarding `S=c1[nH]nc(-c2cccs2)n1/N=C/c1cn(-c2ccccc2)nc1-c1ccc(Cl)cc1`, the GFP+ MAC1+ double positive was found to be 0.1% and the result was inactive.
As for `Cc1ccc2c(Cl)c(C(=O)NCCCn3ccnc3)sc2c1`, the GFP+ MAC1+ double positive turned out to be 0.5% and the molecule was called inactive.
As to `Cc1cc(C)n2c(Nc3c(C)cccc3C)c(CCc3ccccc3)nc2n1`, the GFP+ MAC1+ double positive was determined as 0.8% and the outcome was inactive.
Turning to `CCOC(=O)N1CCN(C(=O)C[C@@H]2C[C@@]3(C(=O)OC)CCCCC=C3N(CCC3=CCCCC3)C2=O)CC1`, the GFP+ MAC1+ double positive worked out at 1.2% and the molecule was classed as inactive.
For the molecule `O=C(O)c1ccc(N/N=C/c2cn(-c3ccccc3)nc2-c2cccs2)cc1`, the GFP+ MAC1+ double positive was found to be 0.5% and the normalized GFP-positive differentiation was 10.8% (active).
As for `COc1cc(N=Cc2c(O)[nH]c3ccccc23)cc(OC)c1OC`, the GFP+ MAC1+ double positive was 16.7% and the normalized GFP-positive differentiation was 15.8% (active).
In the case of `COc1cc(/C=C2/C(=O)NN(c3cccc(Cl)c3)C2=O)cc(Br)c1O`, the GFP+ MAC1+ double positive was found to be 11.4% and the normalized GFP-positive differentiation is 287% (active).
Turning to `CC(C)CN1C(=O)CN(S(C)(=O)=O)CC1(C)C(=O)NCc1ccccc1` (stereo not drawn), the GFP+ MAC1+ double positive turned out to be 1.1% and the outcome was inactive.
As for `O=[N+]([O-])c1ccccc1Nc1ccc(O)cc1`, the GFP+ MAC1+ double positive came to 0.4% and the molecule was called inactive.
Regarding `CCOc1ccc(C2C3=C(CCCC3=O)N(CC(=O)O)C3=C2C(=O)CCC3)cc1`, the GFP+ MAC1+ double positive was 0.6% and the call was inactive.
The corresponding values for `Cc1ccc(Oc2nc3ccccc3n3c(C)nnc23)cc1` are 5.3% and “inactive”.
On to `Cc1cc(Cl)ccc1-c1nc(NCCN(C)C)nc2ccsc12`, for which the GFP+ MAC1+ double positive worked out at 1.3% and the molecule was called inactive.
The matching figures for `CCOC(=O)[C@]12CCCC=C1N(CCC1=CCCCC1)C(=O)[C@H](CC(=O)N1CCOCC1)C2`: 4.8% and “inactive”.
With `CCOC(=O)c1c(-c2ccccc2)oc2ccc(OCC(=O)NN)cc12`, the GFP+ MAC1+ double positive is 1.9% and the normalized GFP-positive differentiation is 26.6% (active).
For `COc1ccccc1CNC(=O)C1CCN(C(=O)[C@@H]2Cc3ccccc3CN2)CC1`, the GFP+ MAC1+ double positive was determined as 4.9% and the molecule was classed as inactive.
As to `CC(=O)N1C[C@@H](CO)[C@@H](N(C)C(=O)c2ccco2)C[C@H]1c1ccccc1`, the GFP+ MAC1+ double positive stood at 0.1% and the result was inactive.
With `COC(=O)[C@]12CCCCC=C1N(Cc1ccc3c(c1)OCO3)C(=O)[C@H](CC(=O)N1CCOCC1)C2`, the GFP+ MAC1+ double positive stood at 1.1% and the molecule was classed as inactive.
Turning to `Nc1nc2ncccn2c1-c1ccccc1`, the GFP+ MAC1+ double positive was determined as 2.1% and the result was inactive.
Turning to `CC(C)C[C@@H](COCc1ccc(Cl)cc1)N1CCN(C(=O)c2ccc(Cl)cc2Cl)CCC1=O`, the GFP+ MAC1+ double positive worked out at 0.8% and the molecule was called inactive.
Regarding `O=C(CCC(=O)c1ccccc1)NCc1cccc(C(F)(F)F)c1`, the GFP+ MAC1+ double positive amounted to 0.7% and the molecule was classed as inactive.
For the molecule `COc1ccc(N(CC(=O)N2CCCCCC2)S(=O)(=O)c2ccccc2)cc1`, the GFP+ MAC1+ double positive was found to be 2.2% and the outcome was inactive.
As for `O=C(C(=O)N1CCN(c2ccccc2)CC1)c1ccc2c(c1)OCO2`, the GFP+ MAC1+ double positive was 1% and the result was inactive.
`Cc1nc2cc(NC(=O)Nc3cccc(F)c3)ccc2n1C`: the GFP+ MAC1+ double positive was 0.6% and the result was inactive.
Regarding `CCOC(=O)C1=CCC2C(=O)N(Cc3ccccc3)C(=O)C12` (stereo not drawn), the GFP+ MAC1+ double positive was 1.7% and the call was inactive.
Take `c1ccc(C[C@H]2CNCCN2CCC23CC4CC(CC(C4)C2)C3)cc1`: the GFP+ MAC1+ double positive worked out at 4% and the normalized GFP-positive differentiation was 18.5% (active).
As for `Cc1cccc(C)c1-n1nnnc1C(CCc1ccccc1)N1CCN(C/C=C/c2ccccc2)CC1` (stereo not drawn), the GFP+ MAC1+ double positive came to 1.8% and the call was inactive.
Consider `O=c1[nH][nH]c2c1[C@H](c1ccc(Cl)cc1)O[C@H](CCc1ccccc1)C2`, for which the GFP+ MAC1+ double positive was 0.6% and the outcome was inactive.
